Assay [1] in a line: qHTS assay to test for compound auto fluorescence at 535 nm (green) in HEK293 cells (AID 720680). For orientation: Quantitative high-throughput screening tests each substance at several concentrations.
Assay [2] in a line: qHTS assay to test for compound auto fluorescence at 460 nm (blue) in HEK293 cell free culture (AID 720681). In short, it runs like this:
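Compounds were added to cell-free DMEM with 10% FBS and fluorescence read directly. The blue channel used 405 nm excitation and 460 nm emission, with triamterene as the reference fluorophore.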

Assay [3] in a line: qHTS assay to test for compound auto fluorescence at 535 nm (green) in HEK293 cell free culture (AID 720682). Summed up: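 Each library compound, or DMSO control, is added by pintool to medium alone, comprising DMEM and 10% FBS. Emission at 535 nm following 485 nm excitation is quantified against fluorescein.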
Assay [4] can be described thus: qHTS assay to test for compound auto fluorescence at 590 nm (red) in HepG2 cell free culture (AID 720684). Summed up: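 Rose Bengal sodium served as the reference for red signal. Test compounds were dispensed into serum-containing MEM (10% FBS) without cells, and plates were read at 540/590 nm.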
A short description of assay [5]: qHTS assay to test for compound auto fluorescence at 460 nm (blue) in HepG2 cell free culture (AID 720685). In short, it runs like this:
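Cell-free plates of MEM plus 10% FBS received 23 nL compound or DMSO vehicle; blue-channel (405/460 nm) intensity scored against triamterene as reference fluorophore.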

Assay [6] in a line: qHTS assay to test for compound auto fluorescence at 535 nm (green) in HepG2 cell free culture (AID 720686).
Assay [7] is described as follows: qHTS assay to test for compound auto fluorescence at 460 nm (blue) in HepG2 cells (AID 720687). Summed up: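 HepG2 cells in MEM with 10% FBS, attached overnight at 37 C, were exposed to compound or DMSO for 1 hr at 37 C, 5% CO2. Blue fluorescence was read at 405/460 nm, with triamterene as reference fluorophore.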
The target of assay [8] is Glucocorticoid receptor (Homo sapiens) (UniProt P04150). In words: qHTS assay to identify small molecule agonists of the glucocorticoid receptor (GR) signaling pathway (AID 720691; active means well fitted activation curve with a large enough effect in the signal ratio in the repeat runs, not every such curve was filed as active; the % refers to the signal ratio). In short, it runs like this: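 HeLa GR-bla reporter line; cells pre-incubated 4 h, compound in DMSO 18 h at 37 C; LiveBLAzer B/G FRET substrate 2 h RT; fluorescence intensity read-out.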
The nature of assay [9]: qHTS assay to identify small molecule antagonists of the glucocorticoid receptor (GR) signaling pathway - cell viability counter screen (AID 720693). Further: nearly all actives have a fitted effect of over 55% in size.
Assay [10] in a line: qHTS assay for identifying genotoxic compounds that show differential cytotoxicity against isogenic chicken DT40 cell lines with known DNA damage response pathways - wild type cell line (AID 743012). Further: nearly all actives have a fitted effect of over 60% in size. In short, it runs like this:
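CellTiter-Glo luminescence readout of viability in wild type DT40 cells after 40 h compound exposure at 37 C/5% CO2; 300 cells/well; reagent incubated 30 min at room temperature before reading.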

The nature of assay [11]: qHTS assay for identifying genotoxic compounds that show differential cytotoxicity against isogenic chicken DT40 cell lines with known DNA damage response pathways - Rev3 mutant cell line (AID 743014). Further: nearly all actives have a fitted effect of over 55% in size. Further: potency means the concentration at half of the fitted maximal effect.
A short description of assay [12]: qHTS assay for identifying genotoxic compounds that show differential cytotoxicity against isogenic chicken DT40 cell lines with known DNA damage response pathways - Rad54/Ku70 mutant cell line (AID 743015). Further: nearly all actives have a fitted effect of over 60% in size. Further: potency means the concentration at half of the fitted maximal effect.
Assay [13] can be described thus: qHTS assay to identify small molecule antagonists of the androgen receptor (AR) signaling pathway - cell viability counter screen (AID 743033; further: nearly all actives have a fitted effect of over 45% in size).
Assay [14] in a line: qHTS assay to identify small molecule antagonists of the androgen receptor (AR) signaling pathway using the MDA cell line - cell viability counter screen (AID 743041; further: nearly all actives have a fitted effect of over 45% in size). In short, it runs like this:
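Cytotoxicity counter screen: MDA-kb2 AR-luc cells, compound + R1881, 16 h, 37C, 0% CO2; CellTiter-Fluor added at 15.5 h, fluorescence read after 30 min.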

Assay [15] deals with Glucocorticoid receptor (Homo sapiens) (UniProt P04150). The experiment in a line: qHTS assay to identify small molecule antagonists of the glucocorticoid receptor (GR) signaling pathway (AID 720692; active means well fitted inhibition curve with a large enough effect in the signal ratio in the repeat runs, not every such curve was filed as active; the % refers to the signal ratio). Summed up: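 Read-out: beta-lactamase FRET substrate fluorescence, 2 h at room temperature, in HeLa cells stably carrying a GRE-driven bla reporter. Compounds were co-incubated with 5 nM dexamethasone agonist (final) for 18 h at 37 C.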

A short description of assay [16]: qHTS assay to test for compound auto fluorescence at 590 nm (red) in HEK293 cell free culture (AID 720683). In short, it runs like this: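 Cell-free wells of DMEM with 10% FBS received compound, and intrinsic fluorescence was read at excitation/emission 540/590 nm. Values expressed as equivalence to Rose Bengal sodium.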
In assay [17] the target is Androgen receptor (Homo sapiens) (UniProt P10275). The experiment in a line: qHTS assay to identify small molecule antagonists of the androgen receptor (AR) signaling pathway (AID 743035; active means well fitted inhibition curve with a large enough effect in the signal ratio in the repeat runs, not every such curve was filed as active; the % refers to the signal ratio). In short, it runs like this:
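AR-bla HEK293 reporter cells; 4 h settle at 37C/5% CO2; compound + R1881 agonist, 16 h at 37C; LiveBLAzer B/G FRET substrate 2 h RT; fluorescence intensity read. qHTS format.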

Assay [18] shares this target. In words: qHTS assay to identify small molecule agonists of the androgen receptor (AR) signaling pathway (AID 743036; active means well fitted activation curve with a large enough effect in the signal ratio in the repeat runs, with a control signal flat, not every such curve was filed as active; the % refers to the signal ratio). In short, it runs like this:
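Following a 4 h settling period, AR-UAS-bla HEK293 cells were dosed with compounds for 16 h at 37C. A 2 h room-temperature incubation with LiveBLAzer B/G FRET substrate preceded the fluorescence measurement.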

Assay [19] shares this target. The experiment in a line: qHTS assay to identify small molecule agonists of the androgen receptor (AR) signaling pathway using the MDA cell line (AID 743040; further: nearly all actives have a fitted effect of over 20% in size). In short, it runs like this: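 Luciferase read-out, ONE-Glo, 30 min RT. Cells: MDA-kb2 AR-luc, MMTV promoter with AR and GR response elements. Compound exposure 16 h, 37C, 0% CO2, after 5 h pre-incubation. qHTS agonist mode.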

Assay [20] shares this target. In words: qHTS assay to identify small molecule antagonists of the androgen receptor (AR) signaling pathway using the MDA cell line (AID 743042; further: nearly all actives have a fitted effect of over 55% in size). In short, it runs like this: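 MDA-kb2 breast carcinoma cells carrying MMTV-luciferase (AR/GR responsive) were co-treated with compounds and the agonist R1881 for 16 h at 37C. Inhibition read as ONE-Glo luminescence; CellTiter-Fluor fluorescence measured in parallel for cytotoxicity.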

Values without a mark were called inactive. Results filed as inconclusive are left out. Calls of active or inactive are those of the source. Unless noted, the call rests on the fitted dose curve; in most records, active means well fitted curve in the direction sought with a large enough effect in the repeat runs; inconclusive means weak or mixed curves; inactive means no such curve, though single readings can be large; an effect the other way counts as inactive or inconclusive.
On the % scale 0 is the no-effect control and ±100 the full control effect.

Androgen receptor (Homo sapiens), sequence (P10275 whole entry, looked up): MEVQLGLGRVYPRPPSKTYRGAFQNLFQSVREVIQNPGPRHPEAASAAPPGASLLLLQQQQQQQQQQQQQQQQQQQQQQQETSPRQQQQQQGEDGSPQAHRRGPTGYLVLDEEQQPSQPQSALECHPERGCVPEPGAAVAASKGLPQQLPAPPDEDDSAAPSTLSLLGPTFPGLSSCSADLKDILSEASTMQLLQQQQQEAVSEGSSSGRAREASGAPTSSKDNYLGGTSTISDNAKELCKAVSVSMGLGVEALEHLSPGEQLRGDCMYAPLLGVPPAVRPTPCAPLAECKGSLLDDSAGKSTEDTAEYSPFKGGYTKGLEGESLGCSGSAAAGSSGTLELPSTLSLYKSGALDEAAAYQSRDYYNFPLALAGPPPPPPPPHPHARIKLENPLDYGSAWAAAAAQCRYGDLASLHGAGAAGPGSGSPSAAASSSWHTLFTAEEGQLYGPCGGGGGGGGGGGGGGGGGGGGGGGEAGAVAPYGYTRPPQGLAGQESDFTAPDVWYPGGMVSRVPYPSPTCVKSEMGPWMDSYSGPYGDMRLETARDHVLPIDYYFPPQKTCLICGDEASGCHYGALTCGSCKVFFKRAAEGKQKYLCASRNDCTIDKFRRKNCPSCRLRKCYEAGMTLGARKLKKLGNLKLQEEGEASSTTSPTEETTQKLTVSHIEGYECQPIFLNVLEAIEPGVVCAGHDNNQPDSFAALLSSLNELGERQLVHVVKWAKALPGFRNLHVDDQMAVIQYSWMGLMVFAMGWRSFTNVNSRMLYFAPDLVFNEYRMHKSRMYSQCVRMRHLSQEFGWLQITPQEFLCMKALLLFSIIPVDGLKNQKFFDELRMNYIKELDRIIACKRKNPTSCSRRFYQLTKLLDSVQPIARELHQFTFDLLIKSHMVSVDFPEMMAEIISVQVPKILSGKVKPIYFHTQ
Glucocorticoid receptor (Homo sapiens), sequence (P04150 whole entry, looked up): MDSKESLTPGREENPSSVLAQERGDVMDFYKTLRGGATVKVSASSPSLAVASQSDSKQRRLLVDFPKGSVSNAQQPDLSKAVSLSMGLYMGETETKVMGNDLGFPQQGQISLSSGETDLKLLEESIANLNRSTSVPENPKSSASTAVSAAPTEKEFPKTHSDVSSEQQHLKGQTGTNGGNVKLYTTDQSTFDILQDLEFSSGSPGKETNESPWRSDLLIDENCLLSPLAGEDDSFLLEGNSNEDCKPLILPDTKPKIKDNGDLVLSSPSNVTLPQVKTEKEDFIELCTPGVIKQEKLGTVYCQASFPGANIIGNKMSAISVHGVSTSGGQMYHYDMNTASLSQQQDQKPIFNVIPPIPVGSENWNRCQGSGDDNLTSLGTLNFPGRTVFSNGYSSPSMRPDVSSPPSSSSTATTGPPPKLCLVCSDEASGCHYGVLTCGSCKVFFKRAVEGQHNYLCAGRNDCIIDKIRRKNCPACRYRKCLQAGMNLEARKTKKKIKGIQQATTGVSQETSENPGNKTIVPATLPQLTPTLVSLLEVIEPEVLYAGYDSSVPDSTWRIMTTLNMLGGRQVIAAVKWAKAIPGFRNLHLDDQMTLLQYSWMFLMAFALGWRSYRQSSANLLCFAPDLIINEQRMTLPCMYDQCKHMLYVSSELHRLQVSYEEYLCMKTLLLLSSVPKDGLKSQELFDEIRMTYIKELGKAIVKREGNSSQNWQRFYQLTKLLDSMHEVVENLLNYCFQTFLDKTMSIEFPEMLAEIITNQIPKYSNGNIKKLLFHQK

Take `CCCCCCCCS(=O)(=O)Cl`: the compound was called inactive in assay [1], in [2], in assay [3], in assay [4], in assay [5] and in [6]. Further, the outcome in assay [7] and in assay [9] was inactive. Also, the Potency result in [8], in assay [10], in assay [11], in assay [12], in [13] and in assay [14] was “inactive” each time.

Take `O=C(O)CCCc1ccccc1`: the call in [1], in [2], in [3], in [4], in assay [5] and in assay [6] was inactive. In addition, the compound was classed as inactive in assay [7] and in assay [9]. The Potency result in assay [8], in assay [15], in assay [10], in [11], in [12] and in assay [13] was “inactive” throughout. Moreover, the Potency result in assay [14] is “inactive”.

On to `CC(=O)OC/C=C(\C)CC/C=C(\C)CCC=C(C)C`, for which the compound was called inactive in [1], in assay [2], in assay [3], in assay [16], in assay [4] and in [5]. Further, the compound was called inactive in assay [6], in assay [7] and in [9]. The Potency in [11] and in assay [12] was 61.1 µM (active) in each case. For the same compound, the Potency result in [13] and in [14] was “inactive” throughout.

Take `CC(C)NC(=O)NC(C)C`: the compound was called inactive in [1], in assay [2], in assay [3], in assay [4], in [5] and in assay [6]. In addition, the compound was classed as inactive in assay [7], in assay [9], in [17] and in assay [18]. The Potency entry in [8], in assay [11], in assay [12], in assay [13], in [19] and in [14] was “inactive” throughout. Also, in assay [20], the Potency result is “inactive”.

With `CCCCCCCCCCCCCC=O`, the fluorescence, % of fluorescein in assay [1] is 0.0656% [at 3.72 µM]. Further, the fluorescence, % of fluorescent control is -0.0434% [at 3.72 µM] in assay [2], 0.0516% [at 3.72 µM] in [16], -0.0093% [at 3.72 µM] in [5] and -0.0327% [at 3.72 µM] in [7]. For the same compound, the activity change in assay [3] was -0.0074% [at 3.72 µM]. The fluorescence, % of Rose Bengal in assay [4] was 0.0058% [at 3.72 µM]. Also, the fluorescence, % of fluorescein control in [6] is 0.0349% [at 3.72 µM]. The figures for the viability change, negative = cytotoxic in [9] and in [14] were -0.799% [at 7.04 µM] and -4.68% [at 8.47 µM], respectively. For the same compound, the activity change, negative = cytotoxicity was -24.1% [at 8.55 µM] in assay [12] and 5.83% [at 7.04 µM] in [13].

As to `Nc1cc(=O)[nH]c(N)n1`, the outcome in assay [1], in assay [2], in assay [3], in assay [4], in assay [5] and in assay [6] was inactive. Moreover, the call in assay [7] and in [9] was inactive. The Potency entry in assay [10], in assay [11], in assay [12], in assay [13] and in assay [14] was “inactive” throughout.

Consider `O=c1[nH]c(=O)n([C@H]2C[C@H](O)[C@@H](CO)O2)cc1I`, for which the call in assay [1], in assay [2], in assay [3], in assay [16], in [4] and in [5] was inactive. Moreover, the compound was classed as inactive in [6], in assay [7] and in assay [9]. Also, the results for the Potency in [11] and in assay [12] were 1.8 µM (active) and 2.02 µM (active), respectively. For the same compound, the Potency result in assay [14] was “inactive”.

`NS(=O)(=O)c1ccc(C(=O)O)cc1`: the call in [1], in [2], in [3], in assay [4], in assay [5] and in assay [6] was inactive. Besides, the compound was classed as inactive in assay [7], in assay [9], in assay [17] and in [18]. The Potency entry in assay [8], in [15], in assay [10], in [12], in assay [13] and in assay [19] was “inactive” throughout. Besides, the Potency result in [14] and in [20] was “inactive” throughout.

Consider `CCC(=O)OC(C)c1ccccc1` (stereo unspecified), for which the compound was called inactive in assay [1], in assay [2], in assay [3], in assay [4], in [5] and in assay [6]. The result in assay [7] and in assay [9] was inactive. The Potency result in [8], in assay [11], in assay [13] and in [14] was “inactive” throughout.
